“And” between values parts separate entries of the source, which are not always exact repeats. Equal entries are not always repeated. Results filed as inconclusive are left out. The source made the active and inactive calls. Rule for the calls: active = hit-call score of the fitted dose curve at least 0.9, where 1 is the maximum; inconclusive = response in the unintended direction; inactive = score below 0.9.
Key:
[1] = molecular target: Cellular tumor antigen p53 (Homo sapiens) (UniProt P04637); assay: TOX21_p53_BLA_p2_ratio: Tox21 HCT-116 p53 Agonism Beta-lactamase Assay, Ratio, Phase 2 (AID 2283592)
Method in brief: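 An inducible beta-lactamase reporter in HCT116 cells signals p53 pathway activation. After 16 h chemical exposure at 37C, cells load CCF4-AM substrate for 2 h at room temperature; activity is the cleaved/uncleaved emission ratio relative to DMSO.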

[2] = TOX21_p53_BLA_p3_viability: Viability Assessment in the Tox21 HCT-116 p53 Agonism Beta-lactamase Assay, Phase 3 (AID 2283593);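 note: cells exposed to compound for 16 h before reading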
Method in brief: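 Cellular ATP was quantified by CellTiter-Glo luminescence, read after 30 min at room temperature. Beforehand, HCT116 cells (4000/well) received compound 5 h post-seeding, 217-fold diluted from DMSO, then incubated 16 h at 37C.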

[3] = molecular target: Cellular tumor antigen p53 (Homo sapiens) (UniProt P04637); assay: TOX21_p53_BLA_p3_ratio: Tox21 HCT-116 p53 Agonism Beta-lactamase Assay, Ratio, Phase 3 (AID 2283596)
Method in brief: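 HCT116 p53-bla cells (4000/well) given compound in DMSO (217-fold dilution) after 5 h, incubated 16 h at 37C. CCF4-AM substrate 2 h at room temperature; 460/530 nm emission ratio, gain fitted against DMSO.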

[4] = TOX21_p53_BLA_p4_viability: Viability Assessment in the Tox21 HCT-116 p53 Agonism Beta-lactamase Assay, Phase 4 (AID 2283597);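 note: hits lower the luminescence signal meaning cytotoxicity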
Method in brief: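 Compound exposure of HCT116 cells lasts 16 h at 37C, 5% CO2, with DMSO stocks diluted 217-fold. Cellular ATP is then quantified by CellTiter-Glo luminescence after 30 min at room temperature.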

[5] = molecular target: Cellular tumor antigen p53 (Homo sapiens) (UniProt P04637); assay: TOX21_p53_BLA_p5_ratio: Tox21 HCT-116 p53 Agonism Beta-lactamase Assay, Ratio, Phase 5 (AID 2283599)
Method in brief: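 Beta-lactamase reporter ratio (blue 460 nm over green 530 nm, 405 nm excitation) after 2 h CCF4-AM loading, in HCT-116 cells exposed 16 h at 37 C to compounds pinned at 217-fold dilution. Increases relative to DMSO baseline scored.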

[6] = molecular target: Cellular tumor antigen p53 (Homo sapiens) (UniProt P04637); assay: TOX21_p53_BLA_p4_ratio: Tox21 HCT-116 p53 Agonism Beta-lactamase Assay, Ratio, Phase 4 (AID 2283601)
Method in brief: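 Signal is the blue/green (460nm/530nm) ratio of cleaved versus uncleaved CCF4-AM substrate, read after 2 h substrate loading. Cells were HCT116 carrying the p53-responsive beta-lactamase reporter, dosed 16 h at 37C, 5% CO2; CellTiter-Glo measured in parallel.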

[7] = TOX21_p53_BLA_p5_viability: Viability Assessment in the Tox21 HCT-116 p53 Agonism Beta-lactamase Assay, Phase 5 (AID 2283600)
Method in brief: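 Counter-readout for cytotoxicity: ATP-dependent luminescence from CellTiter-Glo, read in the beta-lactamase wells after 30 min at RT, following a 16 h compound exposure at 37C.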

THRA (gene 7067) = THRA (gene 7067) (UniProt P10827); assay: TOX21_TRA_COA_Antagonist_Followup_ratio: Tox21 Thyroid Hormone Receptor alpha Antagonism through Coactivator Recruitment Follow-Up Assay, Ratio (AID 2283953)
Method in brief: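 520:495 nm emission ratio (excitation 340 nm) reports fluorescein-SRC-2 peptide recruitment to GST-TRα LBD by TR-FRET with Tb anti-GST antibody. Values were normalized to DMSO (0%) and T3 control wells (100%); loss of signal indicated antagonism.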

THRB (gene 7068) [8] = molecular target: THRB (gene 7068) (UniProt P10828); assay: TOX21_TRB_BLA_Antagonist_Followup_ratio: Tox21 Thyroid Hormone Receptor beta Antagonism Beta-lactamase (BLA) Follow-Up Assay, Ratio (AID 2283958)
Method in brief: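 HEK293T TRb-bla (GAL4 DBD + hTRβ LBD), 2% cs-FBS phenol red-free DMEM, 5 h attach; cpds 11-pt triplicate, 18 h 37C; CCF4-AM 2 h RT; 460/530 ratio vs DMSO; CellTiter-Glo viability same wells.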

[9] = TOX21_TRB_BLA_Antagonist_Followup_viability: Viability Assessment in the Tox21 Thyroid Hormone Receptor beta Antagonism Beta-lactamase (BLA) Follow-Up Assay (AID 2283961)
Method in brief: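 Cytotoxicity is measured in parallel with the antagonist-mode TRβ beta-lactamase screen, using ATP-coupled luciferase luminescence. Engineered HEK293T cells are treated for 18 h with 11-point compound series in triplicate.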

THRB (gene 7068) [10] = molecular target: THRB (gene 7068) (UniProt P10828); assay: TOX21_TRB_COA_Antagonist_Followup_ratio: Tox21 Thyroid Hormone Receptor beta Antagonism through Coactivator Recruitment Follow-Up Assay, Ratio (AID 2283967)
Method in brief: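 Test compound was incubated with 5.0 nM GST-TRβ LBD in 0.10% BSA. Then 200 nM fluorescein-SRC-2 peptide and 2 nM terbium anti-GST antibody were added. TR-FRET (520:495 nm) was measured and normalized to DMSO and T3 controls.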

[11] = molecular target: Retinoic acid receptor RXR-alpha (Homo sapiens) (UniProt P19793); assay: TOX21_TR_RXR_BLA_Antagonist_Followup_ratio: Tox21 Thyroid Hormone Receptor beta Retinoid X Receptor alpha (RXRa) Antagonism Beta-lactamase (BLA) Follow-Up Assay, Ratio (AID 2283972)
Method in brief: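 Antagonist mode used GAL4 UAS-driven beta-lactamase in HEK293T cells expressing RXRa, treated for 16 h with compound concentration series. Activity was taken from the blue/green (460:530 nm) ratio of cleaved to uncleaved substrate.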

[12] = TOX21_TR_RXR_BLA_Antagonist_Followup_viability: Viability Assessment in the Tox21 Thyroid Hormone Receptor beta Retinoid X Receptor alpha (RXRa) Antagonism Beta-lactamase (BLA) Follow-Up Assay (AID 2283979)
Method in brief: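 Follow-up compounds (11 concentrations, triplicate) were incubated 16 h at 37C/5% CO2 with HEK293T RXRa-bla cells seeded at 2,500/well in charcoal-stripped-serum medium. ATP content by CellTiter-Glo luminescence gave viability; curves fitted in both directions against DMSO.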

Measured: AC50

Cellular tumor antigen p53 (Homo sapiens), sequence (P04637 whole entry, looked up): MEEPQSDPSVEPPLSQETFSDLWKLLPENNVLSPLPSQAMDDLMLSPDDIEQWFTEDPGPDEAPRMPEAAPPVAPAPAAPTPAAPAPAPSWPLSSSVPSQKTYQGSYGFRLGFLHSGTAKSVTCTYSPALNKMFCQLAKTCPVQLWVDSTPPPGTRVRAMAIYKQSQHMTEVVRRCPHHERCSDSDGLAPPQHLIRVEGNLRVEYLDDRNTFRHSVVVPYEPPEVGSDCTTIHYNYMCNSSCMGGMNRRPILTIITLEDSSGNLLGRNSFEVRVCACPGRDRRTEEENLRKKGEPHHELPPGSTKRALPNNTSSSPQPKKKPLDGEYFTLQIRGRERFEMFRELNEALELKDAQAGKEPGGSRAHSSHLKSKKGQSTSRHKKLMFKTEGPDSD
THRB (gene 7068), sequence (P10828 whole entry, looked up, the tested form may be a part): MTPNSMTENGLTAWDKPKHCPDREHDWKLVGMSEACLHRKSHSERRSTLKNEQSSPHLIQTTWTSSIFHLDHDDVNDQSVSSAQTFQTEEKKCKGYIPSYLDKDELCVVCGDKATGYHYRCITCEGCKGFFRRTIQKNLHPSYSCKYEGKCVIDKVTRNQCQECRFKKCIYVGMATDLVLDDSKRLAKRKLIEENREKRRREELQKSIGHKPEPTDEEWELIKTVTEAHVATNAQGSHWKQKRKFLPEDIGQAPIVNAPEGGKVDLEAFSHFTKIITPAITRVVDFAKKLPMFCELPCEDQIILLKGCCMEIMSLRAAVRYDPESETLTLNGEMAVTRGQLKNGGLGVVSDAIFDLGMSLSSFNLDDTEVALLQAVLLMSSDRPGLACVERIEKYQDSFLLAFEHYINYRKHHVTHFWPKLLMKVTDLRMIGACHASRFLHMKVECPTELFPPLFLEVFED
THRA (gene 7067), sequence (P10827 whole entry, looked up, the tested form may be a part): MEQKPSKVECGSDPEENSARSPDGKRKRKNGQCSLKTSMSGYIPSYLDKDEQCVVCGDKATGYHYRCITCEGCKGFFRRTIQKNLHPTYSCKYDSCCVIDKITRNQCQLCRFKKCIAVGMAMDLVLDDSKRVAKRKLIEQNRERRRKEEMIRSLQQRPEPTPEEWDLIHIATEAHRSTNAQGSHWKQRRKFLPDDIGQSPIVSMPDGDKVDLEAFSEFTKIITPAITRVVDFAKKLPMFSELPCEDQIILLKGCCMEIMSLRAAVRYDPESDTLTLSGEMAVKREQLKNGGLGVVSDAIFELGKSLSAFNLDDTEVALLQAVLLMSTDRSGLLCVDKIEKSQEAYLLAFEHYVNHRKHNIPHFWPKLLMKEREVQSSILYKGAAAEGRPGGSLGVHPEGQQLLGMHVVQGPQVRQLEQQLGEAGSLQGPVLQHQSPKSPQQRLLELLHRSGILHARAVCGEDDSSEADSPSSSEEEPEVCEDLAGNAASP
Retinoic acid receptor RXR-alpha (Homo sapiens), sequence (P19793 whole entry, looked up, the tested form may be a part): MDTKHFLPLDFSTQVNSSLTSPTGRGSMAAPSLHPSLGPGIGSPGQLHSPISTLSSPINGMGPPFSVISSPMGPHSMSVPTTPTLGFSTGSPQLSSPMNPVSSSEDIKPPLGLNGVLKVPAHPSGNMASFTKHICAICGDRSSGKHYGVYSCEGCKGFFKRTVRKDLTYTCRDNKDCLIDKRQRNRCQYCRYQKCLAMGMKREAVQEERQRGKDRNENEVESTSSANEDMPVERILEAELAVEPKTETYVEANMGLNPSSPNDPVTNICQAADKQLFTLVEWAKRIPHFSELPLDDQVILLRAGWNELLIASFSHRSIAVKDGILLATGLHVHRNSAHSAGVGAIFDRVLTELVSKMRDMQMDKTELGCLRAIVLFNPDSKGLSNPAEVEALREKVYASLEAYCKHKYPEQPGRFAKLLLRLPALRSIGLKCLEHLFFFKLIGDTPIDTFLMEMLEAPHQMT

Nc1cc(Cl)ccc1Cl
inactive: [1] | [2] | [3] | [4] | [5] | [6]

[S]=[Sb](=[S])[S][Sb](=[S])=[S]
inactive: [1] | [2] | [3] | [5] | [7] | [6]

N[C@@H](Cc1ccc(N(CCCl)CCCl)cc1)C(=O)O
inactive: [2] | [4] | [7]
active: [1] 26.6 µM and 25.6 µM | [3] 20.2 µM and 24.6 µM | [5] 32.6 µM and 29.2 µM | [6] 22.7 µM and 30.4 µM

NCC(O)c1cccc(O)c1 (stereo unspecified)
inactive: [1] | [2] | [3] | [4] | [5] | [7] | [6]

CN1C(=O)[C@@H](NC(=O)c2cc3ccccc3[nH]2)N=C(c2ccccc2)c2ccccc21
active: THRB (gene 7068) [8] 10700 nM
not listed: [7]
inactive: all other assays above

CNC(C)Cc1ccccc1 (stereo unspecified)
inactive: [1] | [2] | [3] | [5]

O=Cc1ccccc1
inactive: [1] | [2] | [3] | [4] | [5] | [6]

C[C@]12CC[C@H](O)C[C@H]1CC[C@@H]1[C@@H]2CC[C@]2(C)[C@@H](c3ccc(=O)oc3)C[C@H]3O[C@]132
inactive: [1] | [3] | [5] | [6]
active: [2] 978 nM | [4] 1230 nM | [7] 1040 nM

CNc1ccc(C(=O)CC(O)CCC(C)C2OC(=O)CC(O)CC(=O)CC(O)CC(O)CC(O)CC(O)CC3(O)CC(O)C(C(=O)OC)C(CC(O[C@@H]4O[C@H](C)[C@@H](O)[C@H](N)[C@@H]4O)/C=C/C=C/C=C/C=C/C=C/C=C/C=C/C2C)O3)cc1 (stereo partly specified) (tested in a mixture with another compound)
inactive: [2] | [3] | [4] | [7] | [6]
active: [1] 37.8 µM

C=C[C@H]1CN2CC[C@H]1C[C@@H]2[C@@H](O)c1ccnc2ccccc12
inactive: [1] | [2] | [3] | [4] | [5] | [7] | [6]

Cc1c(Cl)c(=O)oc2cc(OP(=O)(OCCCl)OCCCl)ccc12
inactive: [1] | [2] | [3] | [5] | [7] | [6]

ClC=CCl
inactive: [1] | [2] | [3] | [4] | [5] | [7] | [6]

From PubChem BioAssay (EPA / NIEHS)
